The structures appear in SMILES notation. A number with no mark means an inactive call. The rule behind the calls is not given here. Some results are limits rather than exact numbers.
Potency is the fitted concentration of half-maximal effect.

The subject of this assay is HIV-1 nucleocapsid protein NCp7 (binding to TG oligonucleotide). Kind of assay: HIV Nucleocapsid (AID 346).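 Note: potency is for inhibitors that block NC binding and lower polarization.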 Particulars: HIV-1 NC / fluorescein-TGTGTGTG probe, fluorescence polarization. In outline: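 Reagents dispensed (10 nM TG4xF, 100 nM HIV-1 NC), plates spun, compounds pin-transferred, then incubated 1 hr at room temperature before FP imaging. Buffer: Hepes pH 7.5, 250mM NaCl, 1uM ZnCl2, 100 uM TCEP, 5 mM 2-mercaptoethanol.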
For the molecule `COc1ccc(C(=O)N2CCC3(CCN(C(=O)Nc4ccccc4)CC3)CC2)cc1`, the Potency was > 20 µM.

For the molecule `COCC(=O)N1CCC2(CCN(Cc3nccs3)CC2)CC1`, the Potency is > 20 µM.

Regarding `O=c1c(-c2ccc(Cl)cc2)nc2cnc(Oc3ccccc3)nc2n1C1CC1`, the Potency is > 20 µM.

As to `CN(C)Cc1ccccc1-c1nccc(Nc2ccc(F)cc2)n1`, the Potency was > 20 µM.

On to `COc1ccc2[nH]cc(CCNc3ccnc(-c4ccccc4Cl)n3)c2c1`, for which the Potency was > 20 µM.

As for `CCNc1ncc2nc(-c3cccc(C#N)c3)c(=O)n(CCC#N)c2n1`, the Potency is > 4 µM.

Turning to `Cc1noc(C)c1-c1cncnc1NC1CC1`, the Potency is > 20 µM.

As to `CN(Cc1ccco1)c1nc(-c2ccoc2)nc2ccccc12`, the Potency is > 20 µM.

For the molecule `CCNc1ncc2nc(-c3cc(F)cc(F)c3)c(=O)n(-c3ccc(OC)cc3)c2n1`, the Potency is > 4 µM.

As for `CN1CCN(c2ccnc(-c3ccccc3C(F)(F)F)n2)CC1`, the Potency was > 20 µM.

Take `Cn1cccc1C(=O)N1CCC2(CC1)CN(C(=O)Nc1cccc(C#N)c1)C2`: the Potency is > 20 µM.

For `CN(C)c1ncc2nc(-c3ccc(Cl)cc3)c(=O)n(C)c2n1`, the Potency was > 20 µM.

For the molecule `COc1ccc(NC(=O)N2CC[C@@]3(CCCNC3)C2)cc1`, the Potency was > 20 µM.

In the case of `COc1ccc(CNc2nc(-c3ccc(C(=O)N(C)C)cc3)nc3ccccc23)c(OC)c1`, the Potency is > 20 µM.

For `O=c1c(-c2ccc(Cl)cc2)nc2cnc(N3CCNCC3)nc2n1-c1ccccc1`, the Potency was > 20 µM.

With `CN(Cc1ccco1)c1ccnc(-c2cccnc2)n1`, the Potency is > 20 µM.

Turning to `CS(=O)(=O)N1CCC2(CCCN(C(c3ccccc3)c3ccccc3)C2)CC1`, the Potency is > 20 µM.

Regarding `O=C(c1ccncc1)N1CCC2(CCCN(c3cccc(-c4ccccc4)c3)C2)CC1`, the Potency is > 20 µM.

As to `COc1ncc2nc(C)c(=O)n(Cc3ccc(F)cc3)c2n1`, the Potency is > 20 µM.

With `COc1ccc(C(=O)N2CCC3(CCCN(CC(C)C)C3)CC2)cc1`, the Potency is > 20 µM.

In the case of `COc1ncc2nc(-c3cc(F)cc(F)c3)c(=O)n(C)c2n1`, the Potency was > 20 µM.

For `CCNc1ncc2nc(CCc3ccccc3)c(=O)n(Cc3cccc(OC)c3)c2n1`, the Potency was > 20 µM.

For the molecule `CN(C)C(=O)c1ccc(-c2nc(N3CCOCC3)c3ccccc3n2)cc1`, the Potency was > 20 µM.

As to `COc1ccccc1-c1nccc(N2CCN(C)CC2)n1`, the Potency is > 20 µM.

Turning to `COCCn1c(=O)c(-c2ccc(OC)cc2)nc2cnc(N3CCNCC3)nc21`, the Potency was > 20 µM.

In the case of `O=c1cnc2cnc(Oc3ccccc3)nc2n1Cc1ccc(F)cc1`, the Potency was > 20 µM.

Regarding `N#CCCn1c(=O)c(-c2ccccc2)nc2cnc(Nc3ccccc3)nc21`, the Potency is > 20 µM.

Turning to `COc1cccc(Cn2c(=O)cnc3cnc(Oc4cccc(Cl)c4)nc32)c1`, the Potency was > 20 µM.

Turning to `NCCn1c(=O)c(CCc2ccccc2)nc2cncnc21`, the Potency was > 20 µM.

In the case of `COc1cccc(Cn2c(=O)c(-c3cccs3)nc3cnc(N(C)C)nc32)c1`, the Potency was > 20 µM.

As to `Cc1cnc(CNc2ncnc3ccc(-c4ccccc4C)cc23)cn1`, the Potency was > 20 µM.

`FC(F)(F)c1ccccc1-c1cc(NCCN2CCOCC2)ncn1`: the Potency is > 20 µM.

As to `COc1ccc(CNc2ncnc3ccc(-c4cccc(C#N)c4)cc23)c(OC)c1`, the Potency was > 20 µM.

As to `Cc1cnc(CNc2nc(-c3c(C)noc3C)nc3ccccc23)cn1`, the Potency was > 20 µM.

With `Cc1noc(C)c1C(=O)N1CCC2(CCCN(c3ccccn3)C2)CC1`, the Potency was > 20 µM.

For the molecule `O=C(c1cccc(F)c1)N1CCC2(CCCN(c3ccccc3)C2)CC1`, the Potency is > 20 µM.

Turning to `CC(C)NC(=O)N1CC2(CCN(C(=O)c3cc(C(F)(F)F)cc(C(F)(F)F)c3)CC2)C1`, the Potency is > 20 µM.

`CC(=O)NCCNc1ccnc(-c2ccccc2C(F)(F)F)n1`: the Potency is > 20 µM.

As to `N#Cc1ccc(CN2CC[C@@]3(CCCN(C(=O)c4cc(C(F)(F)F)cc(C(F)(F)F)c4)C3)C2)cc1`, the Potency is > 20 µM.

As for `CC(=O)N1CCC2(CC1)CCN(C(c1ccccc1)c1ccccc1)CC2`, the Potency is > 20 µM.

The values are drawn from PubChem BioAssay (NCATS).
